From PubChem BioAssay AID763 (NMMLSC, 2007)
Active and inactive are the calls of the source. How the calls were made is not given here.

Each molecule was assayed against fMet-Leu-Phe receptor (Homo sapiens) (UniProt P21462) (assay: FPR1 fluorescent ligand binding inhibitors, SAR follow-up, selectivity assay for FPRL1 ligand SAR project, cell-based, single concentration (AID 763)). Details: FPR1-expressing cells, hits give high values; at 5.4 µM unless noted.
Sequence of fMet-Leu-Phe receptor (Homo sapiens) (P21462 whole entry, looked up): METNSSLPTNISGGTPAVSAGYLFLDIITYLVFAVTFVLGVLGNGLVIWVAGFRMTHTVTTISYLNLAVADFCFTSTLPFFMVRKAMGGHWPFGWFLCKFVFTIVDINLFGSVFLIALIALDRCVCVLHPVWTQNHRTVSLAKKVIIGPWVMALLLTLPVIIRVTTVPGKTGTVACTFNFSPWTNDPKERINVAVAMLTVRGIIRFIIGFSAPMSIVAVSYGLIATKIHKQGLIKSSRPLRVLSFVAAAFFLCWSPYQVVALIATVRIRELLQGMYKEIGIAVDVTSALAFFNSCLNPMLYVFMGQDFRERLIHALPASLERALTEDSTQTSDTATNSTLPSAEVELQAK

inhibition, inactive:
COc1ccc(-c2cn3cccnc3n2)cc1NC(=O)c1ccc(OC)c(OC)c1 -5.3% [at 5.5 µM]
O=C(O)CCCC(=O)N1CCN(c2nc(-c3ccccc3Cl)c3cc(Br)ccc3n2)CC1 1.9% [at 4.3 µM]
Cc1ccc2nc(N3CCN(C(=O)CCC(=O)O)CC3)nc(-c3ccccc3)c2c1 5.7% [at 5.5 µM]
CCOc1cc(C(=O)Nc2cc(-c3cn4cccnc4n3)ccc2OC)cc(OCC)c1OCC 0% [at 4.7 µM]
COc1ccc(-c2nc(N3CCN(C)CC3)[nH]c(=O)c2C#N)cc1 -1.7% [at 6.8 µM]
COc1cccc(-c2cc(C(F)(F)F)nc(N3CCN(c4ccccc4)CC3)n2)c1 -7.4%
CCC(=O)Nc1cc(-c2cn3cccnc3n2)ccc1OC 5% [at 7.5 µM]
CCOC(=O)N1CCN(c2nc(-c3ccc(OC)cc3)cc(C(F)(F)F)n2)CC1 -5.3%
Fc1ccc(-c2cc(C(F)(F)F)nc(N3CCN(C(c4ccccc4)c4ccccc4)CC3)n2)cc1 1.3% [at 4.5 µM]
O=C1CC(c2ccco2)Cc2nc(N3CCN(Cc4ccccc4)CC3)ncc21 (centres undefined) 5.5% [at 5.7 µM]
O=C(O)CCCC(=O)N1CCN(c2nc(-c3ccccc3)c3ccccc3n2)CC1 -2.1% [at 5.5 µM]
FC(F)(F)c1cc(-c2ccco2)nc(N2CCN(C(c3ccccc3)c3ccccc3)CC2)n1 0.5% [at 4.8 µM]
CC(C)(C)OC(=O)N1CCN(c2nc(-c3ccccc3)c3ccccc3n2)CC1 -1.7% [at 5.7 µM]
FC(F)(F)c1cc(-c2cccs2)nc(N2CCN(Cc3ccccc3)CC2)n1 0.4% [at 5.5 µM]
Clc1ccccc1-c1nc(N2CCN(c3ccccc3)CC2)nc2ccc(Br)cc12 1.5% [at 4.6 µM]
COc1ccc(-c2cn3cccnc3n2)cc1NC(=O)C1CCCCC1 3.2% [at 6.3 µM]
Cc1ccc2nc(N3CCN(c4ccccc4Cl)CC3)nc(-c3ccccc3)c2c1 -6%
CCOc1ccc(C(=O)Nc2cc(-c3cn4cccnc4n3)ccc2OC)cc1 -6.6% [at 5.7 µM]
COc1cccc(-c2cc(C(F)(F)F)nc(N3CCN(Cc4ccccc4)CC3)n2)c1 -16.6% [at 5.2 µM]
COc1ccc(-c2cn3cccnc3n2)cc1NC(=O)C1CCCC1 6.6% [at 6.6 µM]
CC(=O)N1CCN(c2nc(-c3ccccc3)c3cc(Cl)ccc3n2)CC1 2.2% [at 6.1 µM]
COc1ccccc1-c1cc(C(F)(F)F)nc(N2CCN(C)CC2)n1 5% [at 6.3 µM]
COc1ccc(-c2cn3cccnc3n2)cc1NC(=O)Cc1cccc(C)c1 4.7% [at 6 µM]
COc1ccc(-c2cn3cccnc3n2)cc1NC(=O)c1ccco1 1.3% [at 6.7 µM]
CC1CCc2nc(N3CCN(Cc4ccccc4)CC3)nc(C(F)(F)F)c2C1 (centres undefined) 4.7% [at 5.7 µM]
COc1ccc(-c2cn3cccnc3n2)cc1NC(=O)CCCc1ccccc1 -0.5% [at 5.8 µM]
O=C(O)C1CC=CCC1C(=O)N1CCN(c2nc(-c3ccccc3Cl)c3cc(Br)ccc3n2)CC1 (centres undefined) 5.3% [at 4 µM]
CC(C)(C)OC(=O)N1CCN(c2nc(-c3ccccc3)c3cc(Br)ccc3n2)CC1 3.5% [at 4.7 µM]
COc1ccccc1-c1cc(C(F)(F)F)nc(N2CCN(Cc3ccccc3)CC2)n1 1.1% [at 5.2 µM]
O=C(c1ccccc1)N1CCN(c2nc(-c3ccccc3)c3ccccc3n2)CC1 1.8% [at 5.6 µM]
N#Cc1cc(-c2ccccc2)nc(N2CCN(c3ccccc3)CC2)n1 -6% [at 6.5 µM]
Cc1ccc(-c2cc(C(F)F)nc(N3CCN(c4cccc(Cl)c4)CC3)n2)cc1 2.7%
COc1ccc(-c2cn3cccnc3n2)cc1NC(=O)c1cccc(OC)c1OC -0.2% [at 5.5 µM]
Cc1ccccc1N1CCN(c2nc(-c3ccccc3)c3cc(Br)ccc3n2)CC1 3.5% [at 4.8 µM]
